Compound activity from PubChem BioAssay.
A selection: hits, their analogues and other compounds. The true share with any hit is near 19%.
HepG2 tox – counter-screen for TGF-b inhibitors: cytotoxicity in HepG2 cells. HepG2 CAGA-GFP viability, ATP luminescence, 18 h. 0.76% of 410,000 active. Potency, µM (highest dose often 46.1 µM), without a hit: at the top dose activity change, negative = cytotoxicity, usual class: cytotoxic; further: potency means the concentration at half of the fitted maximal effect
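CellTiter-Glo luminescence gave cytotoxicity after 18 hours at 37 degrees C. The cells were HepG2 CAGA-GFP in 1% FBS DMEM, stimulated with 500 pg/mL TGF-beta after compound addition. %Activity was normalised to no-cell wells (complete cell-killing) and DMSO (no toxicity), and curves were fitted and classified.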
DT40 TDP1 CPT – growth inhibition of DT40 Tdp1-/-;hTDP1 cells with camptothecin (screen for TDP1 inhibitors); Potency, µM (titrated, usually from 46.2 µM), for the others: at the highest dose activity change, negative = growth inhibition, most hits filed as inhibitors; AID 686979; chicken DT40 Tdp1-/-;hTDP1 cells + 20 nM CPT, ATP luminescence, 48 h; 12% of 420,000 active; further: potency means the concentration at half of the fitted maximal effect; on the % scale 0 is the no-effect control and ±100 the full control effect; nearly all actives have a fitted effect of over 55% in size
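Cell growth measured by CellTiter-Glo luminescence after a minimum 48 h, 37 C compound exposure with 20 nM CPT in Tdp1-knockout DT40 cells stably expressing hTDP1, seeded 400/well; qHTS titration format.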
IL-1B inflam inh – blocks inflammasome-driven IL-1 beta release; THP-1 LPS/ATP IL-1B secretion, AlphaLISA, 16 h; stronger effect = lower value; activity change, % at 57.5 µM; 4.7% of 360,000 active; in the data active means activity change below about -50%; inconclusive means mostly about -30% to -49%; further: on the % scale 0 is the no-effect control and ±100 the full control effect
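Secreted IL-1B measured by AlphaLISA bead assay after 16 h compound exposure of THP-1 cells; compounds (final up to 57.5 uM) added 1 h before LPS (250 ng/mL) and ATP (1.25 mM) stimulation; lower signal means less secretion.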
S-ASM inh – blocks human secretory acid sphingomyelinase; P17405; placental ASM, HMU-PC fluorogenic substrate, 60 min; Potency, µM (doses to about 57.5 µM), inactives show top-dose activity change, negative = inhibition, hits mostly inhibitors; 0.006% of 340,000 active; AID 504937; further: potency means the concentration at half of the fitted maximal effect
Target sequence (P17405 47-631 limits assumed): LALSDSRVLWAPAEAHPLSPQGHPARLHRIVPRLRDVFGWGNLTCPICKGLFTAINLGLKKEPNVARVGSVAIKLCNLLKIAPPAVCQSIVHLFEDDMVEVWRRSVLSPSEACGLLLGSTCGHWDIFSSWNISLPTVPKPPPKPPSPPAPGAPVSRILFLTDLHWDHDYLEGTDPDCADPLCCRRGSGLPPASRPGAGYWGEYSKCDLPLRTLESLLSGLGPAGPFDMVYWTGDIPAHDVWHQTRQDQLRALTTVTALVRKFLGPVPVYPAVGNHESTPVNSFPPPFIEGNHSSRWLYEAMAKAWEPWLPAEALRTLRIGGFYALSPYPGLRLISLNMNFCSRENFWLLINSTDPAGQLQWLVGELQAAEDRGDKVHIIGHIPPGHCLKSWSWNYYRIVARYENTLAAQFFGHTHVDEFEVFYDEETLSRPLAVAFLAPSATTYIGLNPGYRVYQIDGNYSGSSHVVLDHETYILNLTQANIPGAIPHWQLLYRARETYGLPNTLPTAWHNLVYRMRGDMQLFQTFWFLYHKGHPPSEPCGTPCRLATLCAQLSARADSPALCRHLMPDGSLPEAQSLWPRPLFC
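Steps: dispense placental human ASM, pin compound, wait 10 min at room temperature, add HMU-PC0 substrate at 9 uM final, incubate 60 min at 37 °C, add stop solution raising pH to 10, read fluorescence.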
DT40 TDP1 no CPT – qHTS for Inhibitors of human tyrosyl-DNA phosphodiesterase 1 (TDP1): qHTS in cells in absence of CPT; DT40 Tdp1-/- hTDP1 cells, no CPT, ATP luminescence, 48 h; Potency, µM (top dose mostly 46.2 µM), for the others: at the top dose activity change, negative = growth inhibition, hits mostly inhibitors; 15% of 420,000 active; further: potency means the concentration at half of the fitted maximal effect; on the % scale 0 is the no-effect control and ±100 the full control effect; nearly all actives have a fitted effect of over 55% in size
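Compound effects on proliferation are scored in DT40 Tdp1-/-;hTDP1 cells in the absence of CPT. ATP levels (CellTiter-Glo luminescence) are recorded after a ≥48 hr, 37 °C incubation.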
TGFb SMAD3 inh – blocks TGF-b signaling. HepG2 CAGA-GFP TGF-b/SMAD3 reporter, GFP fluorescence, 18 h; TGF-beta stimulated, 500 pg/mL final. Potency, µM (series often up to 46.1 µM), inactives show at the top dose activity, negative = inhibition, usual class: inhibitors. AID 588855. 1.2% of 410,000 active; further: potency means the concentration at half of the fitted maximal effect; on the % scale 0 is the no-effect control and ±100 the full control effect; nearly all actives have a fitted effect of over 65% in size
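Using HEPG2 CAGA-GFP reporter cells at 1000 cells/well, we pinned test compounds, stimulated with recombinant TGF-beta (500 pg/mL final) and measured total well GFP after 18 h.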
Numbers without * were called inactive; ? = inconclusive; · = no result shown. Unless noted, the call rests on the fitted dose curve; in most records, active means well fitted curve in the direction sought with a large enough effect; inconclusive means small, poorly fitted or top-dose-only effect, or another doubt; inactive means no such curve, though single readings can be large; an effect the other way counts as inactive or inconclusive.

SMILES	HepG2 tox	DT40 TDP1 CPT	IL-1B inflam inh	S-ASM inh	DT40 TDP1 no CPT	TGFb SMAD3 inh
Cc1ccc(S(=O)(=O)N2CCN(c3ncnc4sccc34)CC2)cc1	-38.1%	7.31µM*	-10.4	-0.5%	3.26µM*	-28.3%
COc1ccc2c(c1)C1NC(=S)NC(C)(O2)C1C(=O)Nc1ccc(C)cc1C (stereo not given)	24.1%	-3.7%	-56.4*	1.8%	?	24.5%
Cc1c(Cl)ccc2c1NC(=O)[C@]21N[C@@H](Cc2ccccc2)[C@H]2C(=O)N(c3ccc(F)cc3)C(=O)[C@H]21	-56.8%	?	-17.5	-9.9%	?	10µM*
C=CC[C@@H](CC(=O)OC(C)(C)C)C(=O)OC[C@@H]1CCCN1C(=O)[C@@H](CC=C)CC(=O)N[C@H](CO)Cc1ccccc1	-30.2%	23.1µM*	-19.2	6.8%	?	?
Cc1ccc(NC(=O)c2cc(N3C(=O)C=CC3=O)ccc2Cl)cc1C	-111.1%	5.17µM*	-14.1	-1.7%	4.61µM*	?
CC(C)OCCCNC(=O)Cn1c(-c2cccs2)cc2cc(F)ccc21	-21.9%	?	·	·	?	?
O=c1c2ccccc2c(C=NCc2ccccn2)c(O)n1-c1ccccc1	7.5%	-25.4%	-9.1	49.9%	?	1.9%
CCCCOc1cccc(C2c3c(-c4cc(C)ccc4O)n[nH]c3C(=O)N2CCOC)c1 (stereo not given)	-109.7%	?	·	·	?	?
CCc1nnc(NC(=O)C2CCCN(C(=O)c3ccc(Cl)cc3)C2)s1 (stereo not given)	-12.5%	?	-3.0	0.7%	?	2.3%
Cc1cc(N2CCC(C(=O)Nc3ccc(F)cc3)CC2)nc(-c2ccccc2)n1	-19.6%	-22.4%	-53.3*	-4.3%	18.4µM*	?
COc1cc(NC(=O)C2CC(c3ccccc3Cl)=NO2)cc(OC)c1OC (stereo not given)	2.6%	16.4µM*	-11.3	1.9%	23.1µM*	-16.5%
CN(CCN(C)c1nc(-c2cccs2)nc2ccccc12)C(=O)OC(C)(C)C	·	10µM*	·	·	14.1µM*	·
Clc1cccc(CN2C3=NCCCN3c3ccccc32)c1	-36.5%	?	-17.1	-1.2%	?	-0.3%
Cc1ccccc1N1CC(O)(c2ccccc2)[N+]2=C1SCC2 (stereo not given)	-13.6%	?	17.1	1.4%	?	-33.9%
CS(=O)(=O)N1CCCC(C(=O)Nc2cccc(F)c2)C1 (stereo not given)	-27.7%	4.8%	-1.6	0.4%	10.3%	-18.3%
CC1CCCN(C(=O)CCS(=O)(=O)c2cc3c(cc2Cl)NC(=O)CO3)C1 (stereo not given)	5.8%	-7.5%	-6.3	-0.9%	-23.0%	-1.4%
Cc1ccccc1C(=O)Nc1nnc(-c2ccc(F)cc2)o1	-20.0%	6.51µM*	68.7	-0.9%	5.8µM*	?
Cc1ccc(S(=O)(=O)N2CC3(O)CN(C(=O)OC(C)C)N(C(=O)OC(C)C)CC3(OC(=O)NCc3ccccc3)C2)cc1 (stereo not given)	-23.2%	?	-23.6	·	20.6µM*	?
CC(C)=CCC/C(C)=C/CNC(=O)C[C@H]1C[C@H](C(=O)N2CCCCC2)[C@@]2(C)c3[nH]c4cc(-c5ccco5)ccc4c3CCN2C1=O	-21.3%	?	-67.5*	-24.5%	20.6µM*	?
Cc1ccc(/C(N)=N/OC(=O)c2ccc3c(c2)OCO3)cc1	33.3%	-10.7%	-0.5	0.1%	?	29.4%
CN(C)CCCNC(=O)C[C@H]1C[C@H](C(=O)N2CCCCC2)[C@@]2(CCc3ccccc3)c3[nH]c4ccc(Cl)cc4c3CCN2C1=O	-14.8%	-21.0%	-7.5	-6.7%	-14.6%	-2.1%
Cc1cccc(CNC(=O)CCCN2C(=O)CCn3nc(-c4cn(C)c5ccccc45)cc32)c1	-23.0%	23.1µM*	·	·	?	-29.1%
